High-throughput results (PubChem)
In the library only some 4.1% were active in any assay of this set; here they are far more common.
hcDAF12 agonist = H. contortus DAF-12 nuclear receptor activators, primary screen, cell-based, luminescence, HEK293, lit1-tk-luc reporter. HEK293 hcDAF-12 lit1-tk-luc reporter; 0% DMSO, 100% Δ7-dafachronic acid. activation, % at 6.8 µM. 370,000 compounds, 1.4% hits;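 active means activation above the mean of all tested compounds plus 3 SD, cut at about 5.5% in these data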
DAX1 inh-1 = DAX1 (NR0B1) inhibitors on StAR promoter, primary screen, cell-based, luminescence, SF-1 (NR5A1), full-length DAX-1 | HEK293T StAR-luciferase reporter, SF-1/DAX-1 repression relief | inhibition, % at 6.8 µM | 370,000 compounds, 1.1% hits | AID 652010, 2013;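 active means inhibition above the mean over all tested compounds plus 3 SD, cut at about 3.6% in these data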;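 further: higher inhibition means more luminescence from relief of DAX-1 repression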
ssDAF-12 act = S. stercoralis DAF-12 nuclear receptor activators, primary screen, cell-based, luminescence, HEK293, GRIP1 co-expression, lit1-tk-luc; Nuclear hormone receptor DAF-12 (Strongyloides stercoralis); HEK293 ssDAF-12/GRIP1 lit1-tk-luc reporter; % of 3 µM dafachronic acid response; activation, % at 6.8 µM; 370,000 compounds, 1% hits; AID 652126, 2013;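 active means activation above the mean over all tested compounds plus 3 SD, cut at about 0.9% in these data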
DAX1 inh-2 = DAX1 (NR0B1) inhibitors, primary screen, cell-based, HEK293, Gal4-DAX1, luciferase luminescence; 340,000 compounds, 0.99% hits; AID 504766, 2011; HEK293 Gal4-DAX1 luciferase reporter; inhibition, % at 6.75 µM; Nuclear receptor subfamily 0 group B member 1 (Homo sapiens), P51843;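 active means inhibition above the mean over all tested compounds plus 3 SD, cut at about 4.2% in these data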;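 further: inhibition shows as a rise in luminescence from relieved DAX1 repression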
hgDAF-12 ag = H. glycines DAF-12 receptor agonists, primary screen, cell-based, luminescence, HEK293, GAL4 fusion, UAS-luciferase; Nuclear hormone receptor DAF-12 (Heterodera glycines), GAL4 fusion; HEK293 GAL4-hgDAF12 UAS-luciferase reporter, agonist luminescence; normalized to butyrate control; activation, % at 6.8 µM; 370,000 compounds, 1.8% hits; AID 687014, 2013;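 active means activation above a cutoff set at the mean of all screened compounds plus 3 SD, cut at about 10% in these data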
LXRb hcDAF ctr = LXR agonists, Gal4 luciferase reporter, confirmation, counter-screen for hcDAF-12 agonist project, cell-based, luminescence, HEK293, H. contortus campaign; shares compounds with hcDAF12 agonist; 3,400 tested, under 10 active; activation, % at 6.8 µM; HEK293 Gal4-LXR tk-luc reporter, 24 h; normalized: DMSO 0%, positive control 100%; AID 743027, 2013;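 active means mean percent activation of the reporter above a cutoff set as the average over tested compounds plus their standard deviation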
Target sequence (P55055 whole entry, looked up, the tested form may be a part): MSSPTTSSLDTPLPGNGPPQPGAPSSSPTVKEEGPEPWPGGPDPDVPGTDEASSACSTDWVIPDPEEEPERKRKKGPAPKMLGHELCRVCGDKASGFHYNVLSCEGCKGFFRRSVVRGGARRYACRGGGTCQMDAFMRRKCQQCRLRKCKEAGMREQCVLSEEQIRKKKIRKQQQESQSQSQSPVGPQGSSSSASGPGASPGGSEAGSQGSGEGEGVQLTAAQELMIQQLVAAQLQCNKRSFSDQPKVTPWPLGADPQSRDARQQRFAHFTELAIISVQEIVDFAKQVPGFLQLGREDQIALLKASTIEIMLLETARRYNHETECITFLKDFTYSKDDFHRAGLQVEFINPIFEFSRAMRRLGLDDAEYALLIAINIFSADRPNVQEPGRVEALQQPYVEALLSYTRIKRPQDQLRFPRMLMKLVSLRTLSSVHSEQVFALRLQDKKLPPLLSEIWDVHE
hcDAF12 ag = H. contortus DAF-12 receptor agonists, confirmation, cell-based, luminescence, HEK293, lit1-tk-luc, triplicate; shares compounds with hcDAF12 agonist; HEK293 hcDAF-12 lit1-tk-luc reporter; % of Δ7-dafachronic acid response; activation, % at 6.8 µM; AID 743032, 2013; 3,400 compounds, 61% hits;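 active means mean activation across triplicate tests above the threshold derived from the earlier primary screen, cut at about 5.5% in these data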
A number is an active result; i = inactive; nt = no result given.

SMILES	hcDAF12 agonist	DAX1 inh-1	ssDAF-12 act	DAX1 inh-2	hgDAF-12 ag	LXRb hcDAF ctr	hcDAF12 ag
O=C(/C=C/Nc1ccc(F)cc1F)c1ccc(Br)cc1	i	i	i	nt	i	nt	nt
c1ccc(-c2c[nH]c3ccc(OCc4ccc5ccccc5n4)c(-c4ccccc4)c23)cc1	7.4	i	i	nt	i	i	i
Cc1nc2ccc(S(=O)(=O)NCC(=O)N(C)Cc3ccc(F)cc3)cc2s1	i	i	i	nt	i	nt	nt
O=C(CSc1nnc(-c2ccncc2)o1)Nc1ccccc1Cl	i	i	i	i	i	nt	nt
COc1ccccc1C(=O)N1CCC2CCN(C(=O)c3ccccc3)C2C1 (centres undefined)	i	i	i	nt	i	nt	nt
CCOc1cc(N2CCOCC2)c(OCC)cc1NC(=O)Cn1cnnn1	i	i	i	i	i	nt	nt
Cc1cccc(N=C2NN=C(c3c(C)[nH]c4ccccc34)CS2)c1	7.9	i	i	i	i	i	i
Fc1cccc(-c2nnn3c2nc(Cl)c2ccccc23)c1	8.3	i	i	i	11.7	i	6.4
CCOc1ccc(C(C)NC(=O)Cc2ccccc2F)cc1OCC (centres undefined)	i	i	i	i	i	nt	nt
CSc1nnc2sc3cc(C)ccc3n12	9.6	i	i	i	i	i	i
Cc1ccc(-c2nc3c4ccccc4ccn3c2CC2CCCCC2)cc1	7.5	i	2.5	nt	11.0	i	6.2
Cc1cc(/C=C(\C#N)C(=O)NCCc2c[nH]c3ccccc23)c(C)n1C	i	i	i	i	i	nt	nt
O=C(NC1CCOc2ccccc21)C1CCCC1 (centres undefined)	6.7	i	i	i	i	i	i
Clc1ccc(/C=C/c2ncc3ccccn23)cc1	11	i	1.6	i	11	i	i
Cc1cc(C)nc(N/N=C/c2c[nH]c3ccccc23)n1	i	i	i	i	i	nt	nt
Cc1ccc(C=Nc2cc([N+](=O)[O-])ccc2C)s1	6.9	i	i	i	i	i	i
CC1CCCCN1C(=O)CSc1nnc(-c2ccccc2O)o1 (centres undefined)	15	i	1.7	i	16	i	20
CC1CC1C(=O)Nc1nc2ccc(Cl)cc2s1 (centres undefined)	7.0	i	i	i	i	i	6.2
Fc1ccc(NC(=S)Nc2cccc3ccccc23)cc1F	i	i	i	i	i	nt	nt
CC(=O)CC[C@H]1CC[C@]2(CCCN(S(C)(=O)=O)C2)O1	i	i	i	nt	i	nt	nt
CCOC(=O)C1CCCCN1C(=O)CCc1nnc(-c2ccc3c(c2)OCO3)o1 (centres undefined)	7.7	i	i	i	i	i	i
COC(=O)[C@]12C[C@H](CC(=O)NCC3CCCCC3)C(=O)N(Cc3ccccc3)C1=C[C@H](C(C)(C)C)O[C@@H]2C	i	i	i	nt	i	nt	nt
CN1N=C(C(=O)N2CCc3c([nH]c4ccccc34)C2c2ccccc2Cl)CCC1=O (centres undefined)	7.8	i	1.7	i	12	i	6.9
c1ccc(-c2nnc(-c3ccccn3)s2)nc1	9.6	i	1.0	i	13	i	14
CCOC(=O)C1=C(CSc2nc(-c3ccccc3)ccc2C#N)OC(N)=C(C#N)C1c1cccnc1 (centres undefined)	7.2	i	1.3	i	12	i	9.4
SMILES	hcDAF12 agonist	DAX1 inh-1	ssDAF-12 act	DAX1 inh-2	hgDAF-12 ag	LXRb hcDAF ctr	hcDAF12 ag
COC(=O)C1=C(Nc2ccccc2NC(=O)c2ccccc2C(=O)O)CSC1	7.5	i	1.7	i	i	i	i
Cc1cccc(NC(=O)CSc2ncnc3sc4c(c23)CCCC4)c1	i	i	i	nt	i	nt	nt
Cc1ccc(NC(=O)n2ncc3c(C)cccc32)cc1F	11	i	1.1	i	i	i	9.0
O=C(Cc1ccccc1[N+](=O)[O-])Nc1ccc(S(=O)(=O)N2CCCC2)cc1	9.7	i	1.0	i	i	i	i
CNC(=O)COC(=O)/C=C/c1c(C)nn(-c2ccccc2)c1C	8.4	i	i	i	i	i	i
COc1cccc(CCNC(=O)CCc2nc(-c3ccccc3F)no2)c1	i	i	i	nt	i	nt	nt
O=C(NCc1ccccc1)C(c1cc2ccccc2o1)n1c(=O)c(-c2ccco2)nc2ccccc21 (centres undefined)	9.6	3.9	2.5	nt	11	i	11
COc1cccc(NC(=O)Nc2nc3ncccn3c2-c2ccc(C(F)(F)F)cc2)c1	i	i	i	nt	i	nt	nt
CCCS(=O)(=O)n1nc(-c2ccccc2)cc1N	9.9	i	i	i	i	i	i
CC(C)(C)OC(=O)NCc1cc(F)ccc1/C=C/S(=O)(=O)NC1CCCC1	i	i	i	nt	i	nt	nt
CC(C)CNC(=O)OCc1cn(Cc2cccc(Cl)c2)nn1	i	i	i	nt	i	nt	nt
CCC(C)(C)C1CCC2(CC1)NC(=O)N(CC(=O)NCCc1c[nH]c3ccccc13)C2=O (centres undefined)	6.8	i	i	i	i	i	i
Cc1cccn2c1nc(=S)n2C(=O)c1ccco1	9.5	i	i	i	12	i	9.2
C[C@@H]1[C@@H](O)C[C@@]2(C[C@H](O)c3cc(Cl)cc(Cl)c3O2)O[C@H]1c1ccccc1Cl	i	i	i	nt	i	nt	nt
O=C(CCn1nnc2ccccc21)N1CCN(c2ccccc2F)CC1	8.8	i	i	nt	11	i	i
O=C(CSc1nnc(-c2ccccc2O)o1)N1CCOCC1	11	i	i	i	i	i	i
O=C(N=Nc1c(O)[nH]c2ccccc12)c1cccs1	15	4.4	1.9	i	21	i	15
Cn1cc(CCOCc2ccc(Br)cc2)c2ccccc21	i	i	i	nt	i	nt	nt
Cc1cc(Nc2ccccc2Br)n2nc(C)nc2n1	i	i	i	i	i	nt	nt
O=C(NC(=S)Nc1ccccc1C(=O)O)c1ccc2ccccc2c1	i	i	i	i	i	nt	nt
Cc1ccccc1OCC1CNC(=O)O1 (centres undefined)	i	i	i	i	i	nt	nt
